Among all 5,500 compounds or so, about 2,000 (36%) were called active. About 18% were inconclusive and are not listed. The list shows a part of the results. A number with no mark means an inactive call. Rule as the data show it: active = normalized growth mostly below about 0.91 (no sharp cut-off); inconclusive = no clear call, values can overlap the other calls; inactive = mostly above about 0.92.
Assay: chemical genetic growth profiling, strain panel (AID 1159580);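 also: tested at 20 µM; growth read once vehicle control cultures reached saturation at 30 °C; 1 = growth at the plate median or of vehicle wells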
Conditions: growth OD
[1] = S. cerevisiae deletion strains, locus YAL013W, strain DEP1, stronger effect = lower value
[2] = S. cerevisiae deletion strains, locus YAL040C, strain CLN3, stronger effect = lower value
[3] = S. cerevisiae deletion strains, locus YCL061C, strain MRC1 (second series), stronger effect = lower value
[4] = S. cerevisiae deletion strains, locus YDR363W, strain ESC2, stronger effect = lower value
[5] = S. cerevisiae deletion strains, locus YER002W, strain NOP16, stronger effect = lower value
[6] = S. cerevisiae deletion strains, locus YJR075W, strain HOC1, stronger effect = lower value
[7] = S. cerevisiae deletion strains, locus YMR263W, strain SAP30, stronger effect = lower value
[8] = S. cerevisiae deletion strains, locus YMR307W, strain GAS1, stronger effect = lower value
[9] = S. cerevisiae deletion strains, locus YNL128W, strain TEP1, stronger effect = lower value
[10] = S. cerevisiae deletion strains, locus YNL175C, strain NOP13, stronger effect = lower value
[11] = S. cerevisiae deletion strains, locus YNL197C, strain WHI3, stronger effect = lower value
[12] = S. cerevisiae deletion strains, locus YNL224C, strain SQS1, stronger effect = lower value
[13] = S. cerevisiae deletion strains, locus YNL322C, strain KRE1, stronger effect = lower value
[14] = S. cerevisiae deletion strains, locus YOR083W, strain WHI5 (second series), stronger effect = lower value
[15] = S. cerevisiae deletion strains, locus YPL055C, strain LGE1, stronger effect = lower value
[16] = S. cerevisiae deletion strains, locus YPL241C, strain CIN2, stronger effect = lower value
[17] = S. cerevisiae deletion strains, locus YDR150W, strain NUM1, stronger effect = lower value
[18] = S. cerevisiae deletion strains, locus YGR078C, strain PAC10, stronger effect = lower value
[19] = S. cerevisiae deletion strains, locus YNL153C, strain GIM3, stronger effect = lower value

Which normalized growth [1] does the source give for `C[C@]12CC[C@H]3[C@@H](CCC4C[C@H](O)CC[C@@]43C)[C@@H]1CC[C@@H]2O` (some centres undefined) here?
The normalized growth was 0.946.

What about the normalized growth [2] of the same molecule?
Its normalized growth is 1.02.

What about the normalized growth [3] of the same molecule?
Its normalized growth is 1.

And the normalized growth [4]?
Its normalized growth is 0.987.

And the normalized growth [5]?
Its normalized growth is 1.

And the normalized growth [6]?
Its normalized growth is 1.06.

And the normalized growth [7]?
Its normalized growth is 1.03.

What about the normalized growth [8] of the same molecule?
The normalized growth was 0.977.

And the normalized growth [9]?
The normalized growth was 1.03.

And the normalized growth [10]?
Its normalized growth is 1.02.

And the normalized growth [11]?
The normalized growth was 0.964.

What about the normalized growth [12] of the same molecule?
Its normalized growth is 1.01.

And the normalized growth [13]?
Its normalized growth is 1.02.

And the normalized growth [14]?
Its normalized growth is 0.966.

What about the normalized growth [15] of the same molecule?
The normalized growth was 1.03.

What about the normalized growth [16] of the same molecule?
The normalized growth was 1.03.

For `C[C@]12CCC3C(CC[C@H]4C[C@H](O)CC[C@]34C)C1CC[C@@H]2C(=O)CO` (some centres undefined), which normalized growth [1] is on record?
Its normalized growth is 1.02.

What about the normalized growth [2] of the same molecule?
The normalized growth was 1.08.

And the normalized growth [3]?
The normalized growth was 1.01.

What about the normalized growth [17] of the same molecule?
Its normalized growth is 1.03.

What about the normalized growth [4] of the same molecule?
The normalized growth was 1.02.

What about the normalized growth [5] of the same molecule?
Its normalized growth is 1.02.

And the normalized growth [6]?
Its normalized growth is 1.06.

And the normalized growth [8]?
Its normalized growth is 0.939.

And the normalized growth [9]?
Its normalized growth is 1.02.

What about the normalized growth [10] of the same molecule?
The normalized growth was 1.04.

And the normalized growth [11]?
Its normalized growth is 1.02.

What about the normalized growth [12] of the same molecule?
Its normalized growth is 0.995.

And the normalized growth [14]?
The normalized growth was 1.01.

What about the normalized growth [15] of the same molecule?
Its normalized growth is 1.03.

What about the normalized growth [16] of the same molecule?
Its normalized growth is 1.03.

With `CC12CCC3C(CC[C@H]4CC5(CCC34C)OCCO5)C1CCC2O` (some centres undefined) as the molecule, how does the normalized growth [1] read?
Its normalized growth is 0.988.

What about the normalized growth (S. cerevisiae deletion strains, locus YBR229C, strain ROT2, stronger effect = lower value) of the same molecule?
The normalized growth was 1.01.

And the normalized growth (S. cerevisiae deletion strains, locus YCL061C, strain MRC1, stronger effect = lower value)?
The normalized growth was 0.87 (active).

What about the normalized growth (S. cerevisiae deletion strains, locus YDL101C, strain DUN1, stronger effect = lower value) of the same molecule?
The normalized growth was 0.976.

And the normalized growth [17]?
The normalized growth was 0.912.

What about the normalized growth (S. cerevisiae deletion strains, locus YEL061C, strain CIN8, stronger effect = lower value) of the same molecule?
The normalized growth was 0.999.

And the normalized growth [18]?
The normalized growth was 0.968.

What about the normalized growth (S. cerevisiae deletion strains, locus YHR030C, strain SLT2, stronger effect = lower value) of the same molecule?
The normalized growth was 0.969.

And the normalized growth (S. cerevisiae deletion strains, locus YHR087W, strain rtc3, stronger effect = lower value)?
Its normalized growth is 1.02.

And the normalized growth (S. cerevisiae deletion strains, locus YJL187C, strain SWE1, stronger effect = lower value)?
The normalized growth was 0.92 (active).

What about the normalized growth (S. cerevisiae deletion strains, locus YJR043C, strain POL32, stronger effect = lower value) of the same molecule?
The normalized growth was 0.877 (active).

What about the normalized growth [6] of the same molecule?
The normalized growth was 1.

And the normalized growth (S. cerevisiae deletion strains, locus YKL190W, strain CNB1, stronger effect = lower value)?
The normalized growth was 1.03.

What about the normalized growth (S. cerevisiae deletion strains, locus YLR039C, strain RIC1, stronger effect = lower value) of the same molecule?
Its normalized growth is 0.74 (active).

What about the normalized growth (S. cerevisiae deletion strains, locus YLR058C, strain SHM2 (second series), stronger effect = lower value) of the same molecule?
Its normalized growth is 1.04.

What about the normalized growth (S. cerevisiae deletion strains, locus YLR085C, strain ARP6, stronger effect = lower value) of the same molecule?
Its normalized growth is 1.03.

What about the normalized growth (S. cerevisiae deletion strains, locus YLR262C, strain YPT6, stronger effect = lower value) of the same molecule?
The normalized growth was 0.625 (active).

And the normalized growth (S. cerevisiae deletion strains, locus YML094W, strain GIM5, stronger effect = lower value)?
The normalized growth was 0.98.

And the normalized growth (S. cerevisiae deletion strains, locus YMR219W, strain ESC1, stronger effect = lower value)?
Its normalized growth is 1.

What about the normalized growth [7] of the same molecule?
The normalized growth was 0.992.

What about the normalized growth [8] of the same molecule?
Its normalized growth is 1.05.

And the normalized growth [19]?
The normalized growth was 0.905 (active).

What about the normalized growth (S. cerevisiae deletion strains, locus YNL298W, strain CLA4 (second series), stronger effect = lower value) of the same molecule?
The normalized growth was 0.945.

And the normalized growth [13]?
The normalized growth was 1.08 [resistant] (active).

And the normalized growth (S. cerevisiae deletion strains, locus YNR030W, strain Alg12, stronger effect = lower value)?
The normalized growth was 0.963.

What about the normalized growth [15] of the same molecule?
Its normalized growth is 0.98.

And the normalized growth [16]?
The normalized growth was 0.962.

What about the normalized growth (S. cerevisiae deletion strains, locus YPR135W, strain CTF4, stronger effect = lower value) of the same molecule?
Its normalized growth is 0.832.

And the normalized growth (S. cerevisiae strains, strain wild type, stronger effect = lower value)?
Its normalized growth is 1.02.

Which normalized growth [1] does the source give for `CC(=O)[C@H]1CCC2C3CC[C@H]4C[C@H](O)CC[C@]4(C)C3CC[C@@]21C` (some centres undefined) here?
Its normalized growth is 1.01.

What about the normalized growth [2] of the same molecule?
Its normalized growth is 0.979.

What about the normalized growth [3] of the same molecule?
The normalized growth was 1.

And the normalized growth [4]?
The normalized growth was 1.04.

And the normalized growth [5]?
The normalized growth was 1.

What about the normalized growth [18] of the same molecule?
Its normalized growth is 1.01.

What about the normalized growth [8] of the same molecule?
The normalized growth was 0.935.

What about the normalized growth [9] of the same molecule?
Its normalized growth is 1.01.

What about the normalized growth [19] of the same molecule?
Its normalized growth is 0.944.

And the normalized growth [10]?
Its normalized growth is 0.993.

And the normalized growth [11]?
Its normalized growth is 1.01.

What about the normalized growth [12] of the same molecule?
Its normalized growth is 1.

And the normalized growth [14]?
The normalized growth was 1.

And the normalized growth [15]?
The normalized growth was 0.98.
